The full list was thinned out, with hits kept by preference.
IDE exosite FP: displaces the probe from the exo-site of human IDE | P14735 | purified IDE, FL-6b probe fluorescence polarization; hits give low values | 6.3% of 17,000 active | AID 1259349 | z-score at 20 µM;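 active means z-score of -3 or lower, meaning strong loss of probe binding signal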;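 further: His-tagged human IDE residues 42-1019 made in E. coli with 30 nM FL-6b probe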
Target sequence (P14735 42-1019 limits assumed): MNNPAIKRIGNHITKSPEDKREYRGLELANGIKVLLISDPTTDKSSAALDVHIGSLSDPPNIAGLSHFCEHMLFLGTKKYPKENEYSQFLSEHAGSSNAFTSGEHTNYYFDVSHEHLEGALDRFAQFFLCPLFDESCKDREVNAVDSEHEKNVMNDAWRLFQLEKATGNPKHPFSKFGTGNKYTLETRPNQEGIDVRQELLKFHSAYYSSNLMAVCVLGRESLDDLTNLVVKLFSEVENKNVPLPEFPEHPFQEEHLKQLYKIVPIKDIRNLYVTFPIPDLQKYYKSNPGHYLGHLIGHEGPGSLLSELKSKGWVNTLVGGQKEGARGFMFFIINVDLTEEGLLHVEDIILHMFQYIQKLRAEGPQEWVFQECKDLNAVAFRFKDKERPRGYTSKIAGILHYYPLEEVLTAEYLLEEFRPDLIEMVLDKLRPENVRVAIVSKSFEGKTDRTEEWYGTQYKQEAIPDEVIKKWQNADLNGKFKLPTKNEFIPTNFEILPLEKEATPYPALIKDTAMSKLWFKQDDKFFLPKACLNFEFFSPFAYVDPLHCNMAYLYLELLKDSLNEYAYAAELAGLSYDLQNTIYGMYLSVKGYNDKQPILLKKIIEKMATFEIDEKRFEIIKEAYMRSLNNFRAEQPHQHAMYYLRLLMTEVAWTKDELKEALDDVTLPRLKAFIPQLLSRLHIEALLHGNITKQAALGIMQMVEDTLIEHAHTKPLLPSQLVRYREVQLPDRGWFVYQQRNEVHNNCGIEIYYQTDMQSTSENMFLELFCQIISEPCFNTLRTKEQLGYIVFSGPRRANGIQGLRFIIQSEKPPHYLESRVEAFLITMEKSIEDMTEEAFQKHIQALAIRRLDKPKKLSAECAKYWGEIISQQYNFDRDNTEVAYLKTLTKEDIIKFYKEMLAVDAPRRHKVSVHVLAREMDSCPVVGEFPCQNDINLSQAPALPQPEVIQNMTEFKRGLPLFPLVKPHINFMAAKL
Each line names hits and unclear results; the compound was inactive in the other large screens; ! = not confirmed by another sample.

COc1ccc2c3c(n(C)c2c1)[C@H](CO)N(C)CC31CN(C(=O)Nc2c(C)noc2C)C1	none
O=C(Nc1cccc(F)c1)N1CC(=O)N2[C@@H](CO)[C@@H](c3ccc(-c4ccccc4F)cc3)[C@@H]2C1	none
CN1C(=O)c2cc(NC(=O)c3ccc4c(c3)OCO4)ccc2OC[C@H]2O[C@H](CC(=O)O)CC[C@H]21	none
Cc1ccccc1-c1ccc([C@@H]2[C@@H](CO)N3CCCCN(S(=O)(=O)c4ccc(F)cc4)C[C@H]23)cc1	none
COc1ccccc1-c1ccc([C@@H]2[C@@H](C#N)N(C(=O)C3CC3)[C@H]2CO)cc1	IDE exosite FP -11
COc1cccc(-c2ccc(C3[C@H]4CNC[C@@H]3N4C(=O)NC3CCCCC3)cc2)c1 (stereo partly specified)	IDE exosite FP -3.8!
COCCN(C[C@H]1[C@H](c2ccccc2)[C@H](CO)N1C(C)=O)C(=O)c1cccnc1	none
COc1ccc(-c2ccc([C@@H]3[C@@H](CO)N(C(=O)C4CCCCC4)[C@H]3C#N)cc2)cc1	none
O=C(NC[C@H]1N[C@H](CO)[C@@H]1c1ccc(-c2cncnc2)cc1)C1CCCCC1	none
O=C(NC1CCCCC1)N1CC(=O)N2[C@@H](CO)[C@H](c3ccc(-c4ccncc4)cc3)[C@@H]2C1	none
CC[C@H]1C/C=C\C[C@H](C(C)C)NC(=O)CCC(=O)N1	none
CO[C@@H]1CN(C)C(=O)c2cc(NC(=O)c3ccc(Oc4ccccc4)cc3)ccc2OC[C@@H](C)NC[C@@H]1C	IDE exosite FP -11
COc1ccccc1-c1ccccc1[C@H]1[C@@H](C#N)N(C(=O)C2CC2)[C@@H]1CO	none
N#C[C@H]1N[C@H](CO)[C@H]1c1ccc(-c2ccccc2F)cc1	none
Cc1cccc(S(=O)(=O)N2CCCCN3[C@H](CO)[C@H](c4ccc(C#C[C@@H](C)O)cc4)[C@@H]3C2)c1	none
Cc1ccccc1-c1ccc([C@H]2[C@@H](CO)N3C(=O)CN(C(=O)Cc4ccccn4)C[C@@H]23)cc1	IDE exosite FP -17
COc1ccccc1-c1ccc([C@@H]2[C@H](CO)N3CCCCN(C(=O)c4cccnc4)C[C@@H]23)cc1	IDE exosite FP -4.1
COc1ccc(-c2ccccc2[C@H]2[C@@H](C#N)N(C(=O)C3CCOCC3)[C@H]2CO)cc1	none
C[C@H](CO)N1C[C@H](C)[C@@H](CN(C)C(=O)NC2CCCCC2)OCc2ccccc2-c2ccccc2C1=O	none
Cc1ccc(-c2ccc([C@@H]3[C@H]4CN(C(=O)CN5CCOCC5)CC(=O)N4[C@H]3CO)cc2)cc1	none
Cc1cccc(-c2ccc([C@H]3[C@H](CO)N4CCCCN(S(=O)(=O)c5cccs5)C[C@@H]34)cc2)c1	none
COc1cc(CN2CC3(CN(C(=O)CN4CCOCC4)C3)c3c(n(C)c4cc(OC)ccc34)[C@H]2CO)cc(OC)c1	none
CN1CCN(C(=O)C[C@@H]2CC[C@H]3[C@H](COc4ccc(NC(=O)C5CCOCC5)cc4C(=O)N3C)O2)CC1	none
O=C(C[C@H]1CC[C@H]2[C@@H](COC[C@H](O)CN2C(=O)Nc2cccc(F)c2)O1)NCCCN1CCOCC1	none
CCC(=O)N1[C@@H]2Cn3c(ccc(-c4ccccc4F)c3=O)[C@H]1[C@@H](C(=O)NC1CCC1)[C@@H]2CO	none
O=C(c1ccc(F)cc1)N1CC(=O)N2[C@H](CO)[C@H](c3ccc(-c4cccnc4)cc3)[C@H]2C1	none
Cc1cccc(-c2ccc([C@@H]3[C@@H](CO)N4CCCCN(C(=O)c5cccnc5)C[C@H]34)cc2)c1	IDE exosite FP -4.3
Cc1cccc(-c2ccc([C@@H]3[C@@H](CO)N4CCCCN(Cc5ccncc5)C[C@@H]34)cc2)c1	IDE exosite FP -4.88
O=C(C1CCOCC1)N1CC(=O)N2[C@H](CO)[C@H](c3ccc(/C=C/c4ccccc4)cc3)[C@@H]2C1	IDE exosite FP -4.8
COc1cccc(C#Cc2ccc([C@H]3[C@H]4CN(C(=O)c5ccccc5)CC(=O)N4[C@H]3CO)cc2)c1	none
N#C[C@@H]1[C@H](c2ccccc2)[C@H](CO)N1C(=O)CCN1CCCCC1	none
CN1CCCCN2[C@H](CO)[C@@H](c3ccc(-c4ccc(F)cc4)cc3)[C@@H]2C1	none
CCCNC(=O)N1CC(=O)N2[C@H](CO)[C@@H](c3ccc(-c4ccc(F)cc4)cc3)[C@@H]2C1	none
COc1ccccc1-c1ccc([C@H]2[C@H](CO)N3CCCCN(C(=O)c4ccncc4)C[C@@H]23)cc1	none
N#C[C@H]1[C@H](c2ccc(-c3cncnc3)cc2)[C@@H](CO)N1C(=O)C1CCOCC1	none
O=C(CN1CCOCC1)N1CCCCN2[C@H](C1)[C@@H](c1ccc(Br)cc1)[C@@H]2CO	none
O=S(=O)(c1cccs1)N1CCCCN2[C@H](CO)[C@H](c3ccc(Br)cc3)[C@@H]2C1	none
COc1cccc(-c2ccc([C@H]3[C@H]4CN(C(=O)C5CCC5)CC(=O)N4[C@H]3CO)cc2)c1	IDE exosite FP -5.7
CO[C@@H](CN(C)C(=O)C1CCOCC1)[C@@H](C)CN([C@@H](C)CO)S(=O)(=O)c1ccccc1	none
CC(C)[C@@H]1COCc2cn(nn2)CC[C@H](Cc2ccc(-c3ccccc3)cc2)C(=O)N1	none
COc1cccc(CN2[C@@H]3CNC[C@H]2C3c2ccc(-c3cccnc3)cc2)c1 (stereo partly specified)	none
